Screens as filed in PubChem BioAssay.
Hits are enriched below; roughly 11% of the tested compounds scored in any of these assays.
Ins promoter up = MIN6 insulin promoter up-regulation; MIN6 insulin promoter-GFP reporter, high-content imaging; stronger effect = higher value; z-score at 5 µM; 190,000 tested, 0.3% active;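 active = z-score above 3 at 5 µM with at least 500 cells counted in the well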
WT yeast gro inh = growth inhibition of WT yeast, mitochondrial fusion screen; AID 1362; inhibition, % at 10 µM; mitochondrial fusion phenotypic screen, WT strain; 190,000 tested, 2.1% active; in the data active = inhibition above about 58%; tested in S. cerevisiae
INS promoter inh = TRM-6 insulin promoter activity inhibition; AID 1273; 130,000 tested, 0.9% active; TRM-6 cells (human fetal islet line), insulin promoter-eGFP reporter, imaging; reporter expression induced with tamoxifen; inhibition, % at 2 µM;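 active = inhibition above the mean plus 3 SD, with well images judged a real hit on visual review, cut at about 60% in these data, passing the limit was not always enough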
Autophagy mod = modulators of autophagy; MEF GFP-LC3 puncta imaging; test concentration mostly 10 µM; calls only at 10 µM (by protocol); 190,000 tested, 0.98% active; AID 463193;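 active = percentage of spot-positive cells more than 3 SD above its plate mean, without a fluorescence outlier flag or 80% toxicity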
Lmaj promast = inhibitors of Leishmania major promastigote growth. Leishmania major promastigotes, resazurin fluorescence viability. inhibition, % at 10 µM. 200,000 tested, 9% active; in the data active = inhibition above about 50%;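 note: promastigotes grown with compound for 44 hours at 28 °C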
Lmaj promast 1uM = L. major promastigote growth inhibition, 1 uM repeat; shares compounds with Lmaj promast; 1,100 tested, 13% active; AID 1258; resazurin fluorescence, 48 h; inhibition, % at 1 µM;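 active = inhibition above about 50% in both repeat tests, limit read from the data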
Large screens that a line does not name were inactive (follow-up assays come after a bar, where shown).

CCCCc1cc(O)c(CCCC)c(O)c1	Lmaj promast 99 (no result: INS promoter inh) | Lmaj promast 1uM inactive
CCC(NC(=O)C1CCC1)c1ccccc1 (centres undefined)	none
Cc1ccc(-c2cc(C(=O)O)c3sc(N4CCCCC4)nc3n2)cc1	none
CCOC(=O)c1cc2occc2n1CC(=O)N1CCCc2ccccc21	none (no result: INS promoter inh)
CC1=NN(/C(=N\c2nnc(C)s2)Nc2ccc(C(C)(C)C)cc2)[C@H](c2ccc(C)cc2)S1	WT yeast gro inh 80, Lmaj promast 64 (no result: Ins promoter up) | Lmaj promast 1uM inactive
O=C1C2ON(c3ccc(Br)cc3)C(c3cccnc3)C2C(=O)N1C1CCCCC1 (centres undefined)	Lmaj promast 85 | Lmaj promast 1uM 72
Cc1onc(-c2ccccc2Cl)c1-c1nc(-c2ccccn2)no1	Lmaj promast 75 (no result: INS promoter inh) | Lmaj promast 1uM inactive
Cc1cc(=O)n2c3ccccc3n(CC(O)CN3CCC(C)CC3)c2c1C#N (centres undefined)	none
Cc1ccccc1C(=O)NNc1ccc(-c2csnn2)cc1	none (no result: WT yeast gro inh, INS promoter inh, Autophagy mod, Lmaj promast)
O=S(=O)(NCC1CCCO1)c1ccc(S(=O)(=O)N(Cc2ccccc2F)C2CCCCC2)cc1 (centres undefined)	none (no result: Ins promoter up, WT yeast gro inh)
COc1ccc(CC2NCCC3(O)CCCCC23)cc1 (centres undefined)	Lmaj promast 68 (no result: INS promoter inh) | Lmaj promast 1uM inactive
COc1ccccc1CO/N=C/c1cccn1-c1nccc(N(C)C)c1C#N	Lmaj promast 71 | Lmaj promast 1uM inactive
CCOC(=O)c1oc2ccc(CNC(C)(C)C)c(Cl)c2c1C	Lmaj promast 99 | Lmaj promast 1uM inactive
CC(C)Cc1cc(C(=O)N2CCCC(CCC(=O)N(C)CCc3ccccn3)C2)no1 (centres undefined)	none
N#Cc1cc(Oc2ccc3ccccc3c2)c(-n2nnc3ccccc32)cc1C#N	Lmaj promast 52 | Lmaj promast 1uM 96
O=C1OC(COc2ccc(Br)cc2)CN1c1ccccc1 (centres undefined)	none (no result: WT yeast gro inh, INS promoter inh, Autophagy mod, Lmaj promast)
c1ccc2c(-c3c[nH]c4ccccc34)c3ccccc3nc2c1	WT yeast gro inh 79, Lmaj promast 55 | Lmaj promast 1uM inactive
O=C(c1cccc(Br)c1)c1cn(-c2ccccc2)nc1C(=O)c1ccccc1	Lmaj promast 88 | Lmaj promast 1uM inactive
Cc1[nH]c2c(ccc3ccccc32)c1C1C(CCN)C1(C)C (centres undefined)	Lmaj promast 100 | Lmaj promast 1uM inactive
Cc1cc(NC(=O)CCNS(=O)(=O)c2cc(Br)cnc2N)ccc1Br	none
CC(C)(C)NS(=O)(=O)c1ccc(/C=C/C(=O)O)cc1	none (no result: INS promoter inh)
OCCCNCc1ccc(Cl)cc1Cl	none (no result: INS promoter inh)
C1=Nc2ccccc2CN1c1ccccc1	Lmaj promast 85 | Lmaj promast 1uM inactive
COCC(=O)N/N=C/c1ccc(Sc2nc3ccccc3s2)o1	Lmaj promast 81 (no result: INS promoter inh) | Lmaj promast 1uM inactive
COc1cc(/C=C(/Sc2nnc(-c3ccc(F)cc3)o2)C(=O)O)ccc1OC(F)F	none
O=[N+]([O-])c1cc(Cl)cc(C2=NCCN2)c1	INS promoter inh 79, Lmaj promast 52 | Lmaj promast 1uM inactive
Cc1ccc(-c2cc[n+](Cc3ccccc3)cc2)cc1	Ins promoter up inconclusive, Lmaj promast 92 (no result: INS promoter inh) | Lmaj promast 1uM inactive
Cc1c(C(=O)NCC2COc3ccccc3O2)oc2ccc(S(=O)(=O)N3CC(C)CC(C)C3)cc12 (centres undefined)	Ins promoter up inconclusive, Lmaj promast 59 | Lmaj promast 1uM inactive
O=C(N/N=C/c1ccccn1)c1cccc(S(=O)(=O)N2CCCC2)c1	none (no result: WT yeast gro inh, INS promoter inh, Autophagy mod, Lmaj promast)
O=C(Nc1cccc(C(=O)O)c1)/C(=C\c1ccccc1)NC(=O)c1cccc2ccccc12	none (no result: Ins promoter up, INS promoter inh)
Fc1cccc(-c2nnn3c2nc(Cl)c2ccccc23)c1	Lmaj promast 98 (no result: INS promoter inh) | Lmaj promast 1uM 81
CC(NC(=O)CSc1nc2sc3c(c2c(=O)n1-c1ccccc1)CCCC3)c1ccccc1 (centres undefined)	Lmaj promast 69 (no result: Ins promoter up) | Lmaj promast 1uM inactive
FC(F)(F)c1ccc(C2NCCc3sccc32)cc1 (centres undefined)	Lmaj promast 93 (no result: INS promoter inh) | Lmaj promast 1uM inactive
CC1CCCCN1Cc1c(O)ccc2c(=O)c(-c3nc4ccccc4s3)c(N)oc12 (centres undefined)	none (no result: INS promoter inh)
C=CCOc1ccc2ccccc2c1/C=N/O	Lmaj promast 51 (no result: Ins promoter up) | Lmaj promast 1uM inactive
CCN(CC(=O)Nc1ccc2c(c1)CCC2)Cc1nc2ccccc2c(=O)[nH]1	none
CCOC(=O)C1CCCN(c2oc(-c3ccc(OC)cc3)nc2C#N)C1 (centres undefined)	none
CN(C(=O)COc1ccc(S(=O)(=O)N2CCOCC2)cc1[N+](=O)[O-])C1CCS(=O)(=O)C1 (centres undefined)	none (no result: WT yeast gro inh, INS promoter inh, Autophagy mod, Lmaj promast)
Cc1c([N+](=O)[O-])ccc(S(=O)(=O)N2CCC(C(N)=O)CC2)c1C	Lmaj promast 84 | Lmaj promast 1uM inactive
O=S(=O)(/N=C(/Nc1ccc(F)c(F)c1F)c1ccccc1)c1ccccc1	Lmaj promast 89 | Lmaj promast 1uM inactive
N#CCN1CCN(CCC(=O)Nc2ccc(OCc3ccccc3)cc2)CC1	none
Nc1nc(-c2ccccc2)nn1S(=O)(=O)c1ccccc1	none (no result: INS promoter inh)
C=CCSC1=NN2CCS(=O)(=O)N=C2S1	Lmaj promast 100 (no result: INS promoter inh) | Lmaj promast 1uM inactive
N#Cc1cc2sc3nnc(-c4ccncc4)n3c2cc1C#N	Lmaj promast 54 (no result: INS promoter inh) | Lmaj promast 1uM inactive
O=c1[nH][nH]cc1C=Nc1ccccc1O	Lmaj promast 98 (no result: INS promoter inh) | Lmaj promast 1uM inactive
CCOC(=O)C1(Cc2ccccc2C(F)(F)F)CCN(C(C)COC)CC1 (centres undefined)	none (no result: INS promoter inh)
Cc1onc(-c2ccccc2)c1C(=O)N1CC(C)OC(C)C1 (centres undefined)	none (no result: INS promoter inh)
CC(C)(C)C(=O)NC(n1cnc2c(N3CCOCC3)ncnc21)C(Cl)(Cl)Cl (centres undefined)	none (no result: INS promoter inh)
C/C(=N\NC(=O)c1c[nH]c2ccccc12)c1ccc(C)o1	Lmaj promast 54 | Lmaj promast 1uM inactive
CC1=CC(C)C2(CO)COC(c3ccc(O)cc3)C1C2C (centres undefined)	none
CCCC(=Nc1ccc(N)cc1)C1=C(O)C(C(=O)OC)C(C)(C)CC1=O (centres undefined)	none (no result: Ins promoter up)
CC1=CC(C)C2(CO)COC(c3cccnc3)C1C2C (centres undefined)	Lmaj promast 80 | Lmaj promast 1uM inactive
COCCn1c(SCC(=O)N(C(C)C)C(C)C)nnc1-c1cc2ccccc2cc1O	none (no result: INS promoter inh)
Cc1cc(C)c(COCc2cc(/C=N/O)c(C)cc2C)cc1/C=N/O	Lmaj promast 89 (no result: Ins promoter up) | Lmaj promast 1uM inactive
C=CCNC(=S)NNC(=O)c1ccco1	none
CC(CCc1ccccc1)NC(=O)CSc1cccc[n+]1[O-] (centres undefined)	none
CCOC(=O)c1ccc(NC(=S)N2CCCC(C)C2)cc1 (centres undefined)	none
Cc1ccc(NC(=O)CCSc2nnc(C)s2)cc1	none (no result: INS promoter inh)
CC(=O)c1ccc(Oc2cc(-c3ccccc3)nc(-c3ccccc3)n2)cc1	none
Cc1cc(/C=C(/C#N)c2nc3ccccc3[nH]2)c(C)n1-c1cccc([N+](=O)[O-])c1	Lmaj promast 88 | Lmaj promast 1uM inactive
